Assay results from PubChem BioAssay.
Calls of active or inactive are those of the source. Unless noted, how the calls were made is not given here.

Assays:
[1] = A549 cell viability effects, profiling panel, calcein-AM fluorescence, 48 h, basal (AID 1162); conditions: higher = more signal; further: test concentration not given here
[2] = adipocyte viability effects, profiling panel, cell-based, 3T3-L1 adipocytes, calcein-AM fluorescence, 48 h, basal (AID 1163); conditions: 3T3-L1 adipocytes viability, higher = more signal; further: test concentration not given here
[3] = HepG2 cell viability effects, profiling panel, calcein-AM fluorescence, 48 h, basal (AID 1164); conditions: higher = more signal; further: test concentration not given here
[4] = MM1S cell viability effects, profiling panel, calcein-AM fluorescence, 48 h, basal (AID 1165); conditions: higher = more signal;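 further: viability of MM1S multiple myeloma cells under basal unstimulated conditions; test concentration not given here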
[5] = basal RPMI8226 viability, no added stimulus, profiling panel, cell-based, calcein-AM fluorescence, 48 h, PK04 Diversity Set (AID 1166); conditions: RPMI8226 myeloma viability, higher = more signal;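 further: cells grown under basal conditions without added stimulus; test concentration not given here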
[6] = basal HepG2 mitochondrial membrane potential changes, profiling panel, cell-based, JC-1 fluorescence, 24 h, 100 nL compound (AID 1167); conditions: higher = more signal; further: test concentration not given here
[7] = basal 3T3-L1 adipocyte mitochondrial potential changes, profiling panel, cell-based, JC-1 fluorescence, 3T3-L1 adipocytes, 24 h, 100 nL compound (AID 1168); conditions: JC-1 mitochondrial fluorescence, higher = more signal, called active from +8 up or from −8 down; further: test concentration not given here
[8] = basal RPMI8226 mitochondrial membrane potential changes, profiling panel, cell-based, JC-1 fluorescence, 24 h, 100 nL compound (AID 1169); conditions: RPMI8226 myeloma, JC-1 mitochondrial potential fluorescence, higher = more signal; further: test concentration not given here
[9] = basal MM1S mitochondrial membrane potential changes, profiling panel, cell-based, JC-1 fluorescence, 24 h, 100 nL compound (AID 1170); conditions: higher = more signal; further: test concentration not given here
[10] = A549 lung cancer cell viability effects, profiling panel, resazurin fluorescence, 24 h, PK04 Diversity Set (AID 1171); conditions: higher = more signal, called active from +8 up or from −8 down; further: test concentration not given here
[11] = HepG2 liver cancer cell viability effects, profiling panel, resazurin fluorescence, 24 h, PK04 Diversity Set (AID 1172); conditions: higher = more signal; further: test concentration not given here
[12] = basal S. cerevisiae growth modulation, no modifier, primary screen, OD600, strain BY4716, 24 h, basal condition (AID 1173); conditions: OD600, 24 h, higher = more signal, called active from +8 up or from −8 down
[13] = MM1S myeloma cell viability, profiling panel, resazurin fluorescence, basal, 24 h, PK04 Diversity Set (AID 1174); conditions: higher = more signal, called active from +8 up or from −8 down;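 further: MM1S multiple myeloma cell line; test concentration not given here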
[14] = target: Dihydroorotate dehydrogenase (quinone), mitochondrial (Plasmodium falciparum (isolate 3D7)) (UniProt Q08210); experiment: PfDHODH enzyme inhibitors, primary screen, biochemical, C-terminal His tag, absorbance 600 nm (AID 1175); conditions: DCIP absorbance 600 nm, higher = more signal, called active from +8 up or from −8 down;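 further: recombinant parasite enzyme with a five histidine tag at its C terminus; test concentration not given here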
[15] = P. aeruginosa biofilm formation inhibitors, primary screen, strain PAO1, LB-PBS medium, absorbance 600 nm (AID 1176); further: test concentration not given here; conditions: P. aeruginosa PAO1 growth/biofilm, A600, 12 h; higher = more signal
[16] = S. cerevisiae RM11-1a growth modifiers, primary screen, strain RM11-1a, OD600, basal, 24 h (AID 1177); conditions: OD600, 24 h, higher = more signal, called active from +8 up or from −8 down;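 further: cultures grown under basal conditions with no added stressor; test concentration not given here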
[17] = E. coli acrAB mutant growth effects, primary screen, E. coli filamentation inducers, strain DRC39, OD650, 24 h (AID 1178); conditions: higher = more signal, called active from +8 up or from −8 down;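 further: growth measured as culture turbidity by optical density at 650 nm; test concentration not given here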
[18] = E. coli acrAB mutant growth effects, primary screen, E. coli filamentation inducers, strain DRC39, OD650, 48 h (AID 1179);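 further: screen aims at cell division blockers that make cells filament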; conditions: E. coli DRC39 delta-acrAB growth, higher = more signal, called active from +8 up or from −8 down
[19] = RPMI8226 myeloma cell viability, profiling panel, resazurin fluorescence, basal, 24 h, PK04 Diversity Set (AID 1180); conditions: higher = more signal;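 further: RPMI8826 multiple myeloma cell line at 5000 cells per well; test concentration not given here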
[20] = target: E3 ubiquitin-protein ligase XIAP (Homo sapiens) (UniProt P98170); experiment: XIAP binders, primary screen, biophysical, small-molecule microarray, fluorescence 635 nm (AID 1181); conditions: small-molecule microarray binding, higher = more signal;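 further: score merges 667 nm emission and signal to noise over triplicate slides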
Sequence of E3 ubiquitin-protein ligase XIAP (Homo sapiens) (P98170 whole entry, looked up): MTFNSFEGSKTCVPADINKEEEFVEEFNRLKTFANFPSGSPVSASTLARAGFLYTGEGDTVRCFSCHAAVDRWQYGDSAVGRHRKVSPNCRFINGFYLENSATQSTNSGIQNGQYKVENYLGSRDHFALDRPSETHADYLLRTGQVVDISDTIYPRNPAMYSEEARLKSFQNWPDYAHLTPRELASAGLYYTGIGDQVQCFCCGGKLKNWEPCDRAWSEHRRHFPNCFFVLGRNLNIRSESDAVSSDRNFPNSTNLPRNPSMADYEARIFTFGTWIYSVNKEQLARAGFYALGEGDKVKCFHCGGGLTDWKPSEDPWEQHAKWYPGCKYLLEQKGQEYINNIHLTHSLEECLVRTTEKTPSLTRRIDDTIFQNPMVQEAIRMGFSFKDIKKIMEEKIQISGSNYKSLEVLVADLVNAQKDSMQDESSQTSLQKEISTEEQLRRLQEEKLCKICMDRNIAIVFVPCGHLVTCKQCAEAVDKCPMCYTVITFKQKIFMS

Sequence of Dihydroorotate dehydrogenase (quinone), mitochondrial (Plasmodium falciparum (isolate 3D7)) (Q08210 whole entry, looked up): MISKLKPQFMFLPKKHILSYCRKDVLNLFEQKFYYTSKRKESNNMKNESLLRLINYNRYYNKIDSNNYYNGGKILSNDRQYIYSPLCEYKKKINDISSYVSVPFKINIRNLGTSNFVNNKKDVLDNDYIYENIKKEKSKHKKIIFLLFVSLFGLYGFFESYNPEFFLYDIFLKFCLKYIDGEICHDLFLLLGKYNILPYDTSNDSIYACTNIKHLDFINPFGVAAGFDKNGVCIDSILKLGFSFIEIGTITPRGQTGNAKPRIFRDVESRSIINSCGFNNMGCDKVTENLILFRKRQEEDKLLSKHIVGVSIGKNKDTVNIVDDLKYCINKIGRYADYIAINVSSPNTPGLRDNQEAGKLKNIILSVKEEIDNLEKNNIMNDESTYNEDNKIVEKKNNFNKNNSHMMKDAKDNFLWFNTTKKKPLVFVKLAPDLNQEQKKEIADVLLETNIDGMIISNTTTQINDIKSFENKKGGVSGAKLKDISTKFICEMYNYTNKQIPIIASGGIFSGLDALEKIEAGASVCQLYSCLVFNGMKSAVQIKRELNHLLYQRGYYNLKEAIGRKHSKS

Compound	z-score [1]	z-score [2]	z-score [3]	z-score [4]	z-score [5]	z-score [6]	z-score [7]	z-score [8]	z-score [9]	z-score [10]	z-score [11]	z-score [12]	z-score [13]	composite z-score [14]	z-score [15]	z-score [16]	z-score [17]	z-score [18]	z-score [19]	composite z-score [20]
CC(C)CON=C1C[C@@H](O)[C@@H](O)[C@@H]2[C@@H]3C(=O)N(C4CCCCC4)C(=O)[C@@H]3CC[C@H]12	0.325	0.274	0.232	0.768	-0.909	-0.357	0.0297 (inactive)	0.0139	-0.0788	-0.318 (inactive)	-0.451	-0.197 (inactive)	-0.143 (inactive)	0.603 (inactive)	-0.118 (inactive)	-0.207 (inactive)	-0.651 (inactive)	0.272 (inactive)	-0.365	0.224
CO[C@@H]1C=CCC(=O)N2CCC[C@H]2C(=O)OC[C@@H](C)C(=O)OC[C@H]1C	0.623	0.244	1.17	0.138	-0.267	0.848	0.00578 (inactive)	-0.257	0.269	0.585 (inactive)	1.12	-0.62 (inactive)	0.866 (inactive)	0.321 (inactive)	0.659 (inactive)	-0.841 (inactive)	0.947 (inactive)	0.977 (inactive)	0.218	0.104
C[C@H](ON=C1[C@H]2CCn3c(=O)n(-c4ccccc4)c(=O)n3[C@H]2[C@H](O)[C@@H]2O[C@H]12)c1cn([C@H](CO)Cc2ccccc2)nn1	-0.142	-0.443	0.115	-0.403	-0.533	-0.633	-1 (inactive)	-0.243	0.155	-0.16 (inactive)	-0.189	-0.145 (inactive)	-0.489 (inactive)	-1.29 (inactive)	0.0282 (inactive)	-1.09 (inactive)	0.571 (inactive)	0.223 (inactive)	-0.226	-0.106
CO[C@H]1COC(=O)[C@H](C)NC(=O)CC=C[C@@H](C)[C@H](OC)COC(=O)[C@@H](OCc2ccccc2)C=C[C@@H]1C	0.0192	0.0912	0.645	-0.144	-0.646	0.00399	-0.29 (inactive)	-0.0466	0.474	0.703 (inactive)	1.15	-0.479 (inactive)	0.346 (inactive)	0.234 (inactive)	-0.838 (inactive)	-0.462 (inactive)	0.575 (inactive)	0.2 (inactive)	0.323	-0.142
